Results reported in PubChem BioAssay AID624483 (NMMLSC, 2012).
Screen size: about 360,000 compounds; about 11,000 (3.1%) were called active. Not shown: some 2% with an inconclusive outcome. The sample holds actives, similar compounds and a random draw of the others, so the mix is not that of the screen. A number with no mark means an inactive call. Rule as the data show it: active = fluorescence intensity above about 16000; inconclusive = no clear call, values can overlap the other calls; inactive = below that.

Test: compound fluorescence in toxin protease inhibitor counterscreen, primary screen, artefact control for toxin protease inhibitor project, biochemical, multiplex microsphere, HTS (AID 624483)
Conditions: compound autofluorescence counterscreen, microsphere flow cytometry; active compounds read high

**Q.** With Cc1ccc(C(=O)CSc2nc3ccccc3c(=O)n2N)o1 as the compound, how does the fluorescence intensity read?
**A.** 19100 (active)

**Q.** With CN(C)c1ccc(C(CC(=O)O)C(=O)O)cc1 (stereo not given) as the compound, how does the fluorescence intensity read?
**A.** 1950

**Q.** Which fluorescence intensity does the source give for COC(=O)CNC(=O)c1ccc2c(c1)S(=O)(=O)c1ccccc1C2=O here?
**A.** 2970

**Q.** Which fluorescence intensity does the source give for COc1ccc(N2CCN(C(=O)CCc3nc(-c4ccc(C)cc4)no3)CC2)cc1 here?
**A.** 3440

**Q.** For CCCOc1ccc(F)cc1-c1cc(C(=O)NCc2ccc(F)cc2)[nH]n1, which fluorescence intensity is on record?
**A.** 3970

**Q.** Which fluorescence intensity does the source give for Cc1ccc(S(=O)(=O)C2(S(=O)(=O)c3ccc(C)cc3)CCCC2)cc1 here?
**A.** 6800

**Q.** With CNc1cncc(-c2ccc(NS(C)(=O)=O)cc2)n1 as the compound, how does the fluorescence intensity read?
**A.** 3500

**Q.** For CO/N=C/c1ccc(N2CCN(C(=O)c3cccc(Cl)c3)CC2)c([N+](=O)[O-])c1, which fluorescence intensity is on record?
**A.** 22700 (active)

**Q.** For CN(C)c1cccc(NC(=O)c2ccc(-c3ccc(F)c(F)c3)c3ccoc23)c1, which fluorescence intensity is on record?
**A.** 3910

**Q.** For N#C/C=C/N1CCN(Cc2ccc3c(c2)OCO3)CC1, which fluorescence intensity is on record?
**A.** 3600

**Q.** For O=c1[nH]cccc1-c1nc2ccccc2n1Cc1ccc(Cl)cc1, which fluorescence intensity is on record?
**A.** 4020

**Q.** For O=S(=O)(NCCc1ccccc1)c1ccccc1, which fluorescence intensity is on record?
**A.** 3470

**Q.** For CC1(Oc2cccc(F)c2)CCN(Cc2ccccc2OC(F)F)C1 (stereo not given), which fluorescence intensity is on record?
**A.** 4130

**Q.** With CC1(C)Cc2ccccc2-c2[nH]c(=S)[nH]c(=O)c21 as the compound, how does the fluorescence intensity read?
**A.** 4400

**Q.** For COCCCNC(=O)CNC(=S)N(Cc1cc(OC)c(OC)c(OC)c1)C1CCCC1, which fluorescence intensity is on record?
**A.** 2570

**Q.** Which fluorescence intensity does the source give for COc1cc(C(O)c2nc(-c3cnn(C)c3)cs2)ccc1F (stereo not given) here?
**A.** 3800

**Q.** Which fluorescence intensity does the source give for c1ccc2c(NC3C4CC5CC(C4)CC3C5)nc(N3CCOCC3)nc2c1 (stereo not given) here?
**A.** 4640

**Q.** With COc1ccc(C2=NOC3(CC(=O)N(c4ccc(Cl)cc4)C3=O)C2)c(OC)c1 (stereo not given) as the compound, how does the fluorescence intensity read?
**A.** 20500 (active)

**Q.** With CC(C)NC(=O)CSc1nnc(COc2ccccc2Cl)o1 as the compound, how does the fluorescence intensity read?
**A.** 4480

**Q.** For O=C(Nc1c(Br)cc2c(c1Br)Cc1ccccc1-2)C(F)(F)F, which fluorescence intensity is on record?
**A.** 3730

**Q.** Which fluorescence intensity does the source give for CN1CC(c2ccccc2)C2(COc3ccccc3C2=O)C12C(=O)Nc1ccccc12 (stereo not given) here?
**A.** 16700 (active)

**Q.** For OCCC#Cc1ccc(N2C(c3ccsc3)=Cc3ccc(F)cc3C2c2c[nH]c3ccccc23)cc1 (stereo not given), which fluorescence intensity is on record?
**A.** 4910

**Q.** For CCCCc1nc(SCC(=O)Nc2nnc(C(C)C)s2)n[nH]1, which fluorescence intensity is on record?
**A.** 5330

**Q.** For CCOc1ccc2sc(NS(=O)(=O)c3ccc(N)cc3)nc2c1, which fluorescence intensity is on record?
**A.** 3350

**Q.** Which fluorescence intensity does the source give for CN(C(=O)CN1C(=O)CCSc2ccc(S(=O)(=O)N3CCCC3)cc21)c1ccccc1 here?
**A.** 5730

**Q.** For N#C/C(=C\c1ccc(N2CCOCC2)o1)C(=O)N1CCOCC1, which fluorescence intensity is on record?
**A.** 3190

**Q.** For Cc1ccc(C(=O)N(CN2CCCC2=O)c2ccc(F)cc2)cc1, which fluorescence intensity is on record?
**A.** 24000 (active)

**Q.** For CC(=O)c1cccc(-c2cnc3c(NC=O)cc(-c4ccc(N5CCN(C)CC5)cc4)cn23)c1, which fluorescence intensity is on record?
**A.** 3240

**Q.** With Cc1cccc(-n2ncc(Cl)c(Cl)c2=O)c1 as the compound, how does the fluorescence intensity read?
**A.** 3990

**Q.** With CCCNC(=O)C1(C)CCCN(Cc2c(C)nn(-c3ccccc3)c2C)C1 (stereo not given) as the compound, how does the fluorescence intensity read?
**A.** 3870

**Q.** With N#Cc1ccc(C(c2ccc(C#N)cc2)n2cncn2)cc1 as the compound, how does the fluorescence intensity read?
**A.** 5930

**Q.** Which fluorescence intensity does the source give for COc1ccc(S(=O)(=O)n2cnc3ccccc32)c(C)c1 here?
**A.** 3080

**Q.** For O=c1c([N+](=O)[O-])cccn1Cc1ccc(F)cc1Cl, which fluorescence intensity is on record?
**A.** 4380

**Q.** For CCc1cccc(C)c1NC(=O)CSc1nnc(-c2ccco2)n1N, which fluorescence intensity is on record?
**A.** 23800 (active)

**Q.** With COc1ccc(C(c2nnnn2C2CCCCC2)N2CCN(c3ccccc3F)CC2)cc1 (stereo not given) as the compound, how does the fluorescence intensity read?
**A.** 2590

**Q.** With CC(C)(C)Nc1c(N)c(=O)oc2ccccc12 as the compound, how does the fluorescence intensity read?
**A.** 17700 (active)

**Q.** Which fluorescence intensity does the source give for N#Cc1c(/N=C/N2CCCC2)oc(-c2ccccc2)c1-c1ccccc1 here?
**A.** 3080

**Q.** With O=C1Nc2c(Br)cc(Br)cc2C1(O)N1CCOCC1 (stereo not given) as the compound, how does the fluorescence intensity read?
**A.** 4310

**Q.** For CCOC(=O)[C@]12CCC=C1N(Cc1ccccc1)C(=O)[C@H](CC(=O)N1CCCC1)C2, which fluorescence intensity is on record?
**A.** 5780

**Q.** For COc1ccc(CNC(=O)c2ccc(-c3cccnc3)c3ccoc23)cc1OC, which fluorescence intensity is on record?
**A.** 3080

**Q.** With Cc1ccc(NC(=O)C(=O)NCc2ccco2)c(C)c1 as the compound, how does the fluorescence intensity read?
**A.** 4600

**Q.** With CN(C)/C=C/C(=O)c1cnc2sccn2c1=O as the compound, how does the fluorescence intensity read?
**A.** 4610

**Q.** For CC(=NCc1ccc2c(c1)OCO2)c1c(O)[nH]c(=O)[nH]c1=O, which fluorescence intensity is on record?
**A.** 4690

**Q.** With NNc1nc2c(Cl)cccc2s1 as the compound, how does the fluorescence intensity read?
**A.** 6940

**Q.** With Nc1nc(SCCOc2ccccc2)n[nH]1 as the compound, how does the fluorescence intensity read?
**A.** 6950

**Q.** Which fluorescence intensity does the source give for Cc1ccc(S(=O)(=O)N(c2cccc(C)c2)C2CCS(=O)(=O)C2)cc1 (stereo not given) here?
**A.** 21200 (active)

**Q.** Which fluorescence intensity does the source give for O=C(Nc1cc(Br)ccc1F)c1nc[nH]c1C(=O)NCc1ccccc1 here?
**A.** 4670

**Q.** With O=C1Nc2ccccc2NC(c2ccc3c(c2)OCO3)=C1N(Cc1ccc(F)cc1)C(=O)c1ccco1 as the compound, how does the fluorescence intensity read?
**A.** 5250

**Q.** For COC(=O)C(C)Oc1ccc2c(-c3cccc([N+](=O)[O-])c3)cc(=O)oc2c1 (stereo not given), which fluorescence intensity is on record?
**A.** 21200 (active)

**Q.** With OC(c1ccc(F)cc1)c1ncc(-c2cccc(C(F)(F)F)c2)[nH]1 (stereo not given) as the compound, how does the fluorescence intensity read?
**A.** 2920
